# Article PMC5540273 (PLoS ONE, 2017)
# Tests used:
# Conditions in all cases: concentration: 1 μM, replicates: in singlicate; n = 1
# SNARK = tested on: T1, SNARK
# T1 construct: gene NUAK2
# SNRK = tested on: SNRK
# SRC = tested on: SRC
# SRMS = tested on: SRMS
# SRPK1 = tested on: SRPK1
# SRPK2 = tested on: SRPK2
# SRPK3 = tested on: SRPK3
# STK16 = tested on: STK16
# STK33 = tested on: STK33
# STK35 = tested on: STK35
# 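Also: KINOMEscan kinase panel screen.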
SMILES,%Inh (SNARK) [%],%Inh (SNRK) [%],%Inh (SRC) [%],%Inh (SRMS) [%],%Inh (SRPK1) [%],%Inh (SRPK2) [%],%Inh (SRPK3) [%],%Inh (STK16) [%],%Inh (STK33) [%],%Inh (STK35) [%]
C[C@@H]1CC[C@@H](C(=O)Nc2ccccc2)CN1c1cc(-c2ccc3c(N)n[nH]c3c2)nc(N)n1 [GSK2286062],11,0,0,0,25,33,0,8,0,0
COc1cccc(NC(=O)NC2CCN(c3ccnc(Nc4cc(OC)c(OC)c(OC)c4)n3)C2)c1 (centres unmarked) [GSK1379763],33,0,10,0,61,0,0,77,0,3
COc1cccc(C2=C(Nc3ccc(Cl)c(C(=O)O)c3)C(=O)NC2=O)c1 [SB-390769],100,100,0,100,13,0,17,8,0,0
CN(C)S(=O)(=O)c1cc(-c2ccc3nccc(-c4cccc(S(N)(=O)=O)c4)c3c2)cnc1N [GSK1669921],22,12,0,0,13,0,19,45,3,8
CN1CCN(CCCNc2nccc(-c3c(-c4ccc(F)cc4)nn4cc(C(F)(F)F)ccc34)n2)CC1 [GW621581],0,0,14,0,26,0,16,0,0,60
C[C@@H](Oc1cc(-n2cnc3cc(-c4ccnc(NCCS(C)(=O)=O)c4)ccc32)sc1C(N)=O)c1ccccc1Cl [GSK907232],95.4,0,48,0,84,0,82,27,0,15
COc1cc(Nc2nccc(-c3c(-c4cccc(NC(=O)c5c(F)cccc5F)c4)nn4ccccc34)n2)cc(OC)c1OC [GSK323521],40,0,22,0,0,21,30,15,11,0
Nc1ncnc2c1nc(-c1ccccc1)n2-c1ccccc1 [SKF-97293],24,18,10,24,0,5,9,0,16,0
FC(F)(F)c1ccc(/C=C/c2cncnc2Nc2ccc3[nH]c(Cc4ccccc4)nc3c2)cc1 [GW709199],45,0,1,0,21,56,2,0,0,0
COc1ccc(Nc2nccc(N3CCC(NC(=O)Nc4cccc(OC)c4)C3)n2)cc1 (centres unmarked) [GSK1379742],0,0,5,0,12,0,0,0,0,2
Cl.Cl.NCC(NC(=O)c1cc(-c2ccccc2)c(-c2ccnc3[nH]ccc23)s1)c1ccccc1 (centres unmarked) [GSK1321561],50,0,69,0,53,0,0,3,100,0
CCn1c(-c2nonc2N)nc2c(C#CC(C)(C)O)ncc(OCCCCN)c21.O=C(O)C(F)(F)F.O=C(O)C(F)(F)F [GSK507274],94.7,19,0,0,0,42,18,0,0,0
COC(=O)Nc1nc2ccc(Oc3ccc(NC(=O)Nc4cc(C(F)(F)F)ccc4F)cc3)cc2n1C.Cl [GW692089],17,0,0,0,26,57,5,0,30,0
COCCOCCOc1cc2ncc3c4ccc(C#N)cc4[nH]c3c2cc1OC,83,17,14,0,50,24,27,11,24,18
CC(=O)Nc1nc2cnc(Nc3cc(NC(=O)c4cccc(C5(C#N)CC5)c4Cl)ccc3C)nc2s1,0,0,45,0,39,5,0,11,0,0
Nc1n[nH]c2cnc(-c3ccccc3)cc12 [SB-642124],60,0,0,0,22,3,24,45,31,0

SMILES,%Inh (SNARK) [%],%Inh (SNRK) [%],%Inh (SRC) [%],%Inh (SRMS) [%],%Inh (SRPK1) [%],%Inh (SRPK2) [%],%Inh (SRPK3) [%],%Inh (STK16) [%],%Inh (STK33) [%],%Inh (STK35) [%]
c1ccc(-c2n[nH]cc2Nc2ccnc3ccccc23)nc1 [GW694077],27,0,0,0,69,46,90,15,6,0
Oc1cc(Nc2ccnc3cc(I)ccc23)ccc1F [GW552771],0,0,67,0,21,0,9,0,0,5
COC(=O)Nc1nc2cc(Oc3ccc(NC(=O)Nc4cc(C(F)(F)F)ccc4F)cn3)ccc2[nH]1.Cl.Cl [GW681170],14,0,29,0,25,8,0,17,55,0
O=C(Nc1cccc(Oc2ccc3nc(NC(=O)C4CC4)cn3n2)c1)c1ccccc1C(F)(F)F,0,0,5,0,59,14,48,17,0,3
Cc1occc1-c1ncc(OC[C@@H](N)Cc2c[nH]c3ccccc23)cc1-c1ccc2[nH]nc(C)c2c1.O=C(O)C(F)(F)F [GSK682037],60,0,65,0,54,0,70,0,86,69
CC(C)(C)c1ccc2nccc(Nc3cccc(O)c3)c2c1 [GW856795],0,0,96.7,0,0,9,20,0,0,0
CN(c1ccc(NC(=O)Nc2cc(C(F)(F)F)ccc2F)cc1)c1ccnc(Nc2ccc(S(N)(=O)=O)cc2)n1 [GW809893],0,5,99.7,0,18,0,20,12,81,10
O=C(Nc1n[nH]c2cc(-c3ccoc3)ccc12)C1CC1 [SB-738481],25,0,0,19,48,0,37,21,0,5
CCc1ccc(-c2ccc3c(c2)-c2c(cnn2C)S(=O)(=O)N3C)cc1,8,0,0,0,0,0,18,0,0,2
Cc1ccc(F)c(C(=O)Nc2cccc(-c3nn4ccccc4c3-c3ccnc(Nc4cccc(F)c4)n3)c2)c1F [GSK361061],11,0,25,44,15,0,25,5,4,33
O=C(Nc1n[nH]c2nc(-c3ccc(O)cc3)ccc12)C1CC1 [SB-710363],0,0,0,2,20,0,25,73,0,0
Cl.Cl.NCC(C(=O)Nc1cc(Br)c(-c2ccnc3[nH]ccc23)s1)c1ccccc1 (centres unmarked) [GSK1269851],0,0,0,0,73,59,90.7,13,52,0
COc1cc(Nc2nccc(N3CCC(NC(=O)c4cc5ccccc5s4)C3)n2)cc(OC)c1OC (centres unmarked) [GSK1379760],20,0,21,8,61,0,22,10,0,9
CCn1c(-c2nonc2N)nc2c(C#CC(C)(C)O)nc(OC[C@H](N)c3ccccc3)cc21 [GSK943949],92.8,0,1,4,41,0,24,9,0,0
Cn1cc(-c2ccc3c(c2)CCN3C(=O)Cc2cccc(Cl)c2)c2c(N)ncnc21 [GSK2606590],18,0,21,0,0,0,11,11,0,0
Cn1cc(-c2ccc3c(c2)CCN3C(=O)Cc2cccc(F)c2)c2c(N)ncnc21 [GSK2603358],10,0,4,0,0,0,9,13,0,0
